Only some compounds are listed: those with a hit (about 4% of all), similar ones and a draw of the others.
TIM10 inh = growth inhibitors of TIM10 yeast strain; S. cerevisiae TIM10 strain growth, BacTiter-Glo luminescence, 24 h; inhibition, % at 10 µM; 330,000 tested, 1.4% active; AID 463195;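 active = inhibition of 40% or more at the single tested concentration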;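 also: wild-type TIM10 isogenic control strain grown at permissive 25 °C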
tim23-1 inh = growth inhibitors of tim23-1 mutant yeast; S. cerevisiae tim23-1 growth, BacTiter-Glo luminescence, 24 h; inhibition, % at 20 µM; 330,000 tested, 1.3% active; AID 463212;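 active = growth inhibition of the mutant yeast at or above 50%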;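 also: temperature-sensitive mutant grown at 25 °C; plate controls were DMSO-treated mutant yeast for no effect and medium wells lacking yeast for full effect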
tim10-1 inh = tim10-1 yeast growth inhibition | S. cerevisiae tim10-1 ts strain growth, BacTiter-Glo, 24 h | inhibition, % at 20 µM | 330,000 tested, 2.2% active | AID 463190;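 active = inhibition of at least 40%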;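 also: mutant grown at 25 °C; 0% = DMSO wells with yeast and 100% = wells holding no yeast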
NALP1 inh = inhibitors of NALP1 inflammasome in yeast | inhibition, % at 10 µM | S. cerevisiae NALP1/ASC/caspase-1 growth, X-gal OD620, 72 h | 280,000 tested, 0.61% active; in the data active = inhibition mostly above about 24%, no sharp cut-off; inactive = mostly below about 32%
NLRP3 yeast inh = blocks the NALP3 inflammasome reconstituted in yeast | Yeast reconstituted NLRP3/ASC/caspase-1, beta-gal luminescence, 24 h | AID 2825 | 330,000 tested, 0.39% active | inhibition, % at 10 µM;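 active = inhibition of 50% or more; inactive = inhibition below 50%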;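 also: plate controls were induced DMSO wells for no effect and uninduced yeast grown without galactose for full effect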
TIM10 conf = TIM10 yeast growth inhibition, confirmed | shares compounds with TIM10 inh | S. cerevisiae tim10 strain growth, BacTiter-Glo luminescence, 24 h | inhibition, % at 10 µM | 4,600 tested, 63% active;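 active = inhibition of yeast growth at or above a set limit in either of two replicates at 10 µM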;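 also: this counterscreen used the strain with wild-type TIM10; 0% = yeast with DMSO and 100% = medium wells lacking yeast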
tim23-1 conf = tim23-1 yeast growth inhibition, confirmed; AID 463218; 4,400 tested, 83% active; inhibition, % at 20 µM; S. cerevisiae tim23-1 growth, BacTiter-Glo luminescence, 24 h; shares compounds with tim23-1 inh;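 active = inhibition above about 39% in either of two replicate wells at 20 µM, limit read from the data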;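 also: temperature-sensitive tim23-1 mutant grown at 25 °C; 0% = DMSO wells with yeast and 100% = medium wells without yeast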
* marks the source's active call; other numbers are inactive results; . = no result shown.

SMILES | TIM10 inh | tim23-1 inh | tim10-1 inh | NALP1 inh | NLRP3 yeast inh | TIM10 conf | tim23-1 conf
CC1=NN(C(N)=S)C(=O)C1N=Nc1c(Br)cc(Br)cc1Br (centres undefined) | 45* | 60* | 35 | 10 | 36 | 60* | 63*
Cc1ccc2cc(CCNC(=O)c3cc4ccccc4o3)c(=O)[nH]c2c1C | 58* | 38 | -1 | 15 | 10 | 32* | .
Cn1c(SCC(=O)N/N=C/c2ccc([N+](=O)[O-])s2)nnc1-c1ccc(Cl)cc1 | 81* | 62* | 23 | 25 | 28 | -23 | 65*
O=C(c1ccc(CNS(=O)(=O)c2ccc(Br)cc2)cc1)N1CCCCCC1 | -1 | 17 | 25 | -8 | -1 | . | .
NC(=O)c1oc2ccccc2c1NC(=O)c1ccc([N+](=O)[O-])o1 | 57* | 66* | 29 | -3 | 5 | 66* | 59*
Cc1ccc(-c2csc(NC(=O)c3cccc(S(=O)(=O)N4CCN(C)CC4)c3)n2)cc1 | 28 | 12 | 4 | -31 | 29 | . | .
COC(=O)c1ccccc1NC(=S)NC(=O)c1ccc(C)cc1 | 51* | 60* | 26 | -26 | 2 | 15 | 45*
CC1=CC(C)(C)N(C(=O)CN2C(=O)c3ccccc3C2=O)c2ccc(C)cc21 | 44* | 60* | 40 | -22 | 25 | 50* | 59*
O=C(Nc1ccc(F)cc1F)c1ccc(-n2cccn2)c([N+](=O)[O-])c1 | -6 | 9 | 15 | 0 | 25 | . | .
O=C(COc1cccc2cccnc12)N1CCc2ccccc2C1 | 27 | 19 | 23 | 3 | 17 | . | .
COc1ccccc1[C@@]1(C)ON(c2ccccc2C(F)(F)F)C1=O | 65* | 63* | -98 | . | 39 | 55* | -93
O=C(c1cccs1)N1CCN(c2cc(Cl)ccc2Cl)CC1 | 15 | 50 | 38 | 4 | -1 | . | 37
CCCCCCCCC1=NCCc2c1[nH]c1ccccc21 | 45* | 57* | 38 | -47 | 19 | 13 | 43*
CC(=O)Cn1ncc(N2CCCCC2)c(Cl)c1=O | -8 | -4 | 1 | 0 | -14 | . | .
Cc1cccc(NC(=O)COc2ccc(Br)cc2/C=N/O)c1 | 56* | 50* | 14 | 23 | 39 | 61* | 78*
O=C(Nc1c(-c2ccccc2)nc2ccccn12)c1cccs1 | 4 | -1 | 3 | 7 | 3 | . | .
COc1cc(/C=C(\C#N)C(=O)NC2CCCCC2C)ccc1OS(=O)(=O)c1ccc(C)cc1 (centres undefined) | 34 | 36 | 36 | 33 | 19 | . | .
O=C(NCc1ccccn1)c1cccc(NS(=O)(=O)c2ccc(Br)cc2)c1 | 9 | 15 | 2 | . | 19 | . | .
Cc1ccc(/C=N/NC(=O)c2ccc3ccccc3c2)s1 | 41* | 68* | -2 | 11 | 46 | 32* | 73*
CC(=O)c1ccc(N2CCN(C(=O)/C=C/c3ccc4ccccc4n3)CC2)cc1 | 64* | 50* | 24 | 3 | 37 | 76* | 40*
N/C(=N\OC(=O)c1ccc(Cl)c([N+](=O)[O-])c1)c1ccccc1 | 72* | 81* | 34 | 20 | 34 | 72* | 78*
CC(=O)N1c2ccc(N=Cc3cc(Br)cc(Br)c3O)cc2CC1C (centres undefined) | 73* | 84* | 35 | . | 12 | 28 | 87*
Cc1ccc2c(c1)CCCN2C(=O)c1cccs1 | -2 | -2 | 26 | . | 36 | . | .
CSc1cccc(CNC(=O)C2CCC(=O)N(CC3CCCCC3)C2)c1 (centres undefined) | 15 | 3 | -2 | 14 | 4 | . | .
CCCc1ccc(C(=O)O/N=C(\N)c2ccccn2)cc1 | 52* | 51* | 34 | 12 | 32 | 64* | 57*
SMILES | TIM10 inh | tim23-1 inh | tim10-1 inh | NALP1 inh | NLRP3 yeast inh | TIM10 conf | tim23-1 conf
Cc1cccc(OCc2nnc(SCC(=O)N3c4ccccc4CC3C)n2C)c1C (centres undefined) | 44* | 54* | 39 | -1 | 15 | -2 | 42*
c1ccc2c(c1)ncc1cccn12 | -3 | 1 | -10 | 21 | 18 | . | .
O=C(CNC(=O)C12CC3CC(CC(C3)C1)C2)OCc1cc(=O)n2cc(Br)ccc2n1 | 4 | 23 | 23 | 3 | 8 | . | .
CC(C)(C)n1cnc2cc(NCc3ccc(Br)cc3)ccc21 | 53* | 54* | 25 | 6 | 42 | 37* | 69*
CCC(C)C(=O)Nc1cc(C(=O)OC)cc(C(=O)OC)c1 (centres undefined) | 1 | 17 | 18 | -7 | 11 | . | .
Cc1ccc(NC(=S)N(CCN2CCOCC2)Cc2ccccc2F)cc1 | 5 | 21 | 25 | -21 | 11 | . | .
COc1ccc(NC(=S)NC2CCCC2)c(OC)c1 | 5 | 19 | 11 | 15 | 5 | . | .
CCOc1ccc(C(=O)CCC(=O)Nc2cccc(S(=O)(=O)N3CCCCC3)c2)cc1 | 8 | 11 | 12 | . | 4 | . | .
N/C(Cc1ccc(Cl)cc1)=N\OC(=O)C1CCCCC1 | 87* | 79* | 29 | 47* | 10 | -12 | 53*
COc1ccc(C(=O)O/N=C(\N)Cc2ccc(Cl)cc2)cc1OC | 79* | 68* | -2 | 17 | 4 | 86* | 49*
N#C/C(=C\c1ccccc1Cl)C(=O)Nc1ccccn1 | 43* | 64* | 33 | 15 | -2 | 23 | 42*
O=C(O)CC(C(=O)O)c1ccc(OCCCCOc2ccc(C(CC(=O)O)C(=O)O)cc2)cc1 (centres undefined) | 2 | 12 | 12 | 2 | 2 | . | .
CCCCC(=O)NC(=S)Nc1cccc(Cl)c1N1CCCCC1 | 14 | 9 | 24 | 6 | -9 | . | .
CCN(CC(=O)Nc1c(F)cccc1F)C(=O)c1n[nH]c2ccccc12 | 6 | 6 | -4 | -3 | 13 | . | .
CCNC(=S)N=Nc1c(O)[nH]c2ccc(C(C)C)cc12 | 41* | 35 | 32 | 25 | 26 | -20 | .
O=C(Cc1ccccc1)c1ccc(Cl)cc1 | -8 | -9 | 5 | 10 | -7 | . | .
COc1ccc(C(=O)Nc2ccccc2)cc1NC(=O)c1cccs1 | 54* | 51* | 18 | -1 | 21 | 45* | 74*
CC1CCc2cc(F)cc3c(O)c(C(=O)NCc4ccco4)c(=O)n1c23 (centres undefined) | 49* | 55* | 30 | 3 | 31 | -4 | 51*
O=C(Nc1ccc2nn(-c3ccccc3)nc2c1)c1cccs1 | 53* | 54* | 30 | 14 | 6 | 54* | 65*
CC1CCN(C(=O)c2cc(S(=O)(=O)N3CCCCC3)c[nH]2)CC1 | 0 | -9 | -19 | 19 | 12 | . | .
N#Cc1ccccc1Cn1cc(/C=C/[N+](=O)[O-])c2ccccc21 | 67* | 69* | 32 | 75* | 4 | -1 | 82*
COc1cccc(N/N=C/c2cccc(Br)c2O)c1 | 57* | 58* | 23 | -28 | 10 | 36* | 69*
Oc1ccc(Cl)cc1Cc1cc(Cl)ccc1O | 50* | 73* | -8 | 69 | 12 | 63* | 8
Cc1cc(Nc2cccc(Cl)c2)nc(-c2ccccc2O)n1 | 42* | 19 | 18 | 8 | 0 | 41* | .
CCOCCCn1c(=O)c2ccccc2n2c(=S)[nH]nc12 | -18 | 12 | 19 | -4 | 15 | . | .

High-throughput results deposited in PubChem by Sanford-Burnham Center for Chemical Genomics.
